LGR2 inh: inhibitors of bursicon-induced Drosophila LGR2 receptor cAMP signaling. HEK293 LGR2, CRE-luciferase, bursicon-stimulated, 4 h. inhibition, % at 9.99 µM. actives 0.35% (n = 380,000). AID 720647;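 active means drop in luminescence signal, shown as inhibition above about 50% in the replicate tests, limit read from the data, passing the limit was not always enough; inconclusive means probably only some replicates passing the limit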;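 further: agonist challenge used bursicon conditioned medium at about half maximal strength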
EWS-Fli inh: inhibitors of EWS/Fli oncoprotein transcriptional activity; A673 NR0B1-luciferase reporter, viability-normalised; inhibition, % at 12.6 µM; actives 0.67% (n = 350,000);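 active means mean inhibition of at least 50% after viability correction, with every replicate also passing that limit; inconclusive means mean reaches 50% but only one of two replicates passes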;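 further: firefly luciferase signal divided by Alamar Blue viability fluorescence both relative to DMSO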
EBV LMP1 NFkB: Epstein-Barr LMP1 NF-kappaB reporter inhibition; actives 0.69% (n = 350,000); inhibition, % at 12.5 µM; LMP1-induced NF-kappaB luciferase reporter cells, luminescence; in the data active means inhibition above about 41%; inconclusive means no clear call, values can overlap the other calls;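 further: 0% = neutral control wells and 100% = reference inhibitor control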
TWEAK-Fn14 inh: inhibitors of TWEAK-Fn14 interaction signaling; TWEAK-stimulated Fn14 reporter cells, luciferase luminescence, 8 h; inhibition, % at 10 µM; actives 2% (n = 360,000); in the data active means inhibition above about 50%
TROY NFkB inh: TROY signaling inhibition | Q293 LMP1-TROYcd NF-kB luciferase reporter, 4 h | inhibition, % at 10 µM | actives 0.98% (n = 360,000) | AID 1347056;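 active means compounds whose plate-normalised and pattern-corrected inhibition of the luciferase reporter signal at the single screening dose is 50% or more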
PAX8 inh HTS: lowers PAX8-driven luciferase in RMG-I cells. RMG-I TPO-luciferase reporter, SteadyGlo, 24 h. inhibition, % at 12.6 µM. actives 1.2% (n = 360,000);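 active means mean replicate inhibition at least 60% with every replicate also reaching 60%; inconclusive means only one of the two criteria is met; inactive means mean below 60% and not all replicates reaching 60%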;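 further: luciferase light reporting Pax8 driven TPO promoter activity; plate controls were median of neutral control wells for no effect and mitoxantrone controls for full effect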
* marks the source's active call; other numbers are inactive results; u = inconclusive; x = no result given; ! = not confirmed by another sample. Hits are enriched below; roughly 3.1% of the tested compounds scored in any of these assays.

SMILES | LGR2 inh | EWS-Fli inh | EBV LMP1 NFkB | TWEAK-Fn14 inh | TROY NFkB inh | PAX8 inh HTS
C[C@@H]1CN([C@H](C)CO)C(=O)c2cc(NC(=O)Nc3ccc(F)cc3)ccc2O[C@@H](C)CCCCO[C@H]1CN(C)Cc1ccc2c(c1)OCO2 | 13 | 68* | x | x | x | 66*
CC(=O)Nc1ccccc1C | -12 | -4 | 4 | 9 | 3 | x
Cc1ccc(CNc2nc3cc(-c4ccccc4)sc3c(=O)n2C)c(C)c1 | -9 | 7 | x | 14 | 0 | -12
COc1ccc(CN(C)C[C@@H]2OCCCC[C@H](C)Oc3ccc(NS(=O)(=O)c4ccc(OC)cc4)cc3C(=O)N([C@H](C)CO)C[C@H]2C)cc1 | x | 6 | x | x | x | 14
COc1ccc2c3c(n(C)c2c1)[C@@H](CO)N(C(=O)NC(C)C)CC31CCN(C(C)=O)CC1 | -1 | 3 | x | x | x | x
Cc1cc(/C=C2\SC(=O)N(C)C2=O)c(C)n1-c1ccc(S(N)(=O)=O)cc1 | -7 | -15 | -3 | -9 | -14 | 8
CCOC(=O)C1=C(c2ccccc2)NC(=O)NC1c1ccc(O)c(Cl)c1 (stereo not drawn) | 6 | 68* | -6 | 73* | 8 | 70*
O=C(C[C@H]1CC[C@@H]2[C@H](COC[C@@H](O)CN2Cc2cccc(C(F)(F)F)c2)O1)NCCc1ccncc1 | 7 | 5 | x | x | x | 4
O=C(C[C@@H]1C[C@@H]2c3cc(NC(=O)C4CCC4)ccc3O[C@@H]2[C@@H](CO)O1)NCc1ccc(-c2ccccc2)cc1 | 12 | 10 | x | x | x | 70*
CS(=O)(=O)Nc1ccc2c(c1)[C@H]1C[C@@H](CC(=O)NCc3ccc(-c4ccccc4)cc3)O[C@@H](CO)[C@H]1O2 | 0 | 4 | x | x | x | 7
COCCCN=C1NN=C(c2cc(C)n(Cc3ccccc3Cl)c2C)CS1 | -11 | 46 | 16 | 3 | -3 | -1
C[C@@H]1CCCCO[C@@H](CN(C)S(=O)(=O)c2ccc(Cl)cc2)[C@H](C)CN([C@@H](C)CO)C(=O)c2cc(NS(=O)(=O)c3ccc(Cl)cc3)ccc2O1 | 6 | 2 | x | x | x | 78*
COC(=O)/C=C/C(=O)Nc1cccc(C(F)(F)F)c1 | 1 | 6 | 43* | 51* | -6 | 31
C[C@@H]1CN([C@H](C)CO)C(=O)c2cccc(NC(=O)C3CCOCC3)c2O[C@H]1CN(C)Cc1ccc(-c2ccccc2)cc1 | -4 | 7 | x | x | x | 24
CO[C@@H]1CN(C)C(=O)c2cc(NC(=O)C3CC3)ccc2OC[C@H](C)N(Cc2cccnc2)C[C@@H]1C | -4 | 2 | x | x | x | 10
CCCNC(=O)N1C[C@H](C)[C@H](OC)CN(C)C(=O)c2ccc(NC(C)=O)cc2OC[C@@H]1C | 4 | 3 | x | x | x | -6
N/C(=N\OC(=O)c1ccc(Cl)cc1Cl)c1ccccn1 | 93* | x | 56* | 100* | 80* | 77*
O=C(CCCC(=O)N(c1ccc2c(c1)OCCO2)C(C(=O)NC1CCCCC1)c1ccc(Cl)cc1)Nc1ccccn1 (stereo not drawn) | 1 | 3 | 2 | 63* | 3 | x
COc1ccc(NC(=O)Nc2ccc3c(c2)C(=O)N([C@H](C)CO)C[C@@H](C)[C@H](CN(C)Cc2ccc(C(F)(F)F)cc2)OCCCC[C@@H](C)O3)cc1 | 13 | 7 | x | x | x | 51
CCCCN(CCCNC(=O)c1ccc(CS(=O)(=O)c2c(Cl)cccc2Cl)o1)Cc1ccccc1 | 2 | x | 0 | 11 | -17 | 12
C[C@@H]1CN([C@H](C)CO)C(=O)c2cc(N(C)C)ccc2O[C@@H](C)CCCCO[C@@H]1CN(C)S(C)(=O)=O | 6 | 0 | x | x | x | -7
CCOc1ccc(Nc2nc3ccccc3n3cnnc23)cc1 | 1 | -12 | 5 | 87* | -7 | -7
CC(=O)Nc1cccc(C(=O)/C=C/c2ccc(/C=C/C(=O)c3cccc(NC(C)=O)c3)cc2)c1 | -4 | 55* | x | x | x | 32
C[C@H](CO)N1C[C@H](C)[C@H](CN(C)S(=O)(=O)c2cn(C)cn2)Oc2ccc(NC(=O)CCN3CCOCC3)cc2CC1=O | 21 | 9 | x | x | x | x
C[C@@H]1CN([C@H](C)CO)C(=O)c2cc(-c3cncnc3)cnc2O[C@H]1CN(C)C(=O)Cc1ccccc1 | 1 | 2 | x | x | x | -4
SMILES | LGR2 inh | EWS-Fli inh | EBV LMP1 NFkB | TWEAK-Fn14 inh | TROY NFkB inh | PAX8 inh HTS
CC1(C)CC(N2CCCCC2)=CC(=[N+]2CCCCC2)C1 | 9 | 20 | 13 | 23 | 18 | 75*
COc1ccc(NC(=O)N2CCCCN3[C@H](CO)[C@H](c4ccc(C#Cc5ccccc5)cc4)[C@H]3C2)cc1 | x | 3 | x | x | x | 82*
C[C@H](CO)N1C[C@H](C)[C@@H](CN(C)Cc2ccccc2)OCCCC[C@H](C)Oc2ccc(NS(=O)(=O)c3ccc(F)cc3)cc2C1=O | 3 | 3 | x | x | x | -18
Oc1c(CN2CCN(c3ccccc3)CC2)cc(Br)c2cccnc12 | 15 | -4 | 59* | -48 | -28 | 85*
C[C@H](CO)N1C[C@H](C)[C@H](CN(C)C(=O)Cc2ccccc2)OCCCC[C@H](C)Oc2ccc(NS(=O)(=O)c3ccccc3)cc2C1=O | 18 | 60* | x | x | x | -5
C[C@H]1CN([C@@H](C)CO)C(=O)c2cc(NS(C)(=O)=O)ccc2O[C@H]1CN(C)Cc1ccncc1 | 15 | -1 | x | x | x | -3
CC(=O)N1Cc2cc(C(=O)NCC(F)(F)F)nc(-c3cccc(-c4cccnc4)c3)c2[C@@H]1CCO | 5 | 59* | x | 17 | 16 | 13
FC(F)Oc1ccc(C2=Nn3c(nnc3-c3ccccc3Cl)SC2)cc1OCC1CC1 | -13 | 18 | -3 | -29 | -6 | 4
Cn1nc(-c2ccc(OCC(=O)Nc3ccccc3)cc2)c2ccccc2c1=O | x | x | -2 | 53* | 15 | -6
Cc1ccc(C)c(S(=O)(=O)Nc2cc(SCC(=O)O)c(O)c3ccccc23)c1 | x | x | 1 | 94* | 59* | x
C=CCN=C1NN=C(c2cc(C)n(CC=C)c2C)CS1 | 12 | 80* | 53* | 47 | 14 | 15
O=C(C[C@H]1C[C@@H]2c3cc(NS(=O)(=O)c4ccccc4)ccc3O[C@@H]2[C@@H](CO)O1)NC1CCCC1 | -7 | 1 | x | x | x | x
COc1ccc(C(=O)/C=C/Nc2cc(C)ccn2)cc1 | 74* | 28 | 27 | 75* | 6 | -65
COc1ccc2[nH]c(C(=O)N3CCC(CO)(Cc4cccc(C(F)(F)F)c4)CC3)c(C)c2c1 | 3 | 6 | 2 | 22 | 53* | 30
Cc1ccc(S(=O)(=O)N(C)C[C@H]2OCCCC[C@H](C)Oc3ccc(NS(=O)(=O)c4ccc(F)cc4)cc3C(=O)N([C@H](C)CO)C[C@@H]2C)cc1 | 6 | 17 | x | x | x | 80*
CN(C)CC#Cc1ccc([C@H]2[C@H](CO)N3C(=O)CN(C(=O)Cc4ccccc4)C[C@@H]23)cc1 | -4 | 1 | x | x | x | 16
Cc1ccc(NC(=O)c2ccc(Nc3c([N+](=O)[O-])cc([N+](=O)[O-])cc3[N+](=O)[O-])cc2)cc1 | 85* | 38 | -3 | 94* | 66* | 10
CCc1ccc(C(=O)COC(=O)c2cccs2)cc1 | x | x | -25 | 3 | 6 | -199
O=C1c2cccnc2C(=O)N1Cc1ccc(F)cc1S(=O)(=O)NCc1ccco1 | 3 | 0 | 72* | 28 | -17 | 5
